Reference: the supplement of paper PMC10849652
Targets with a hit are over-represented here; the source holds about 7,900 in all. About 0.6% of all pairs of compound and target were hits. Values without a mark were called inactive.

Compound: c1ccc([C@@H]2C[C@H]2NC2CCNCC2)cc1
Test: log2 fold change, soluble protein after heating vs DMSO (PISA); higher = thermal stabilisation; K562 cells, 10 uM, 30 min; active = over 0.2 and 3.5 SD of the protein, either way, in both replicates (recomputed)
Summary of the method: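 Quantification of soluble protein used TMTpro 16plex LC-MS/MS, with channel sums equalised. Samples were the supernatant after 21,000xg for 90 min of pooled aliquots from K562 cells (2×10^6 cells/mL) treated with 10 μM compound for 30 min, heated for 3 min over 48°C-58°C, and extracted in PBS with 0.5% NP-40 at 4°C. Values, from duplicates, describe thermal stability against control samples on a log2 fold-change scale.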

Sequence of UniProt Q9NQH7 (Q9NQH7 whole entry, looked up): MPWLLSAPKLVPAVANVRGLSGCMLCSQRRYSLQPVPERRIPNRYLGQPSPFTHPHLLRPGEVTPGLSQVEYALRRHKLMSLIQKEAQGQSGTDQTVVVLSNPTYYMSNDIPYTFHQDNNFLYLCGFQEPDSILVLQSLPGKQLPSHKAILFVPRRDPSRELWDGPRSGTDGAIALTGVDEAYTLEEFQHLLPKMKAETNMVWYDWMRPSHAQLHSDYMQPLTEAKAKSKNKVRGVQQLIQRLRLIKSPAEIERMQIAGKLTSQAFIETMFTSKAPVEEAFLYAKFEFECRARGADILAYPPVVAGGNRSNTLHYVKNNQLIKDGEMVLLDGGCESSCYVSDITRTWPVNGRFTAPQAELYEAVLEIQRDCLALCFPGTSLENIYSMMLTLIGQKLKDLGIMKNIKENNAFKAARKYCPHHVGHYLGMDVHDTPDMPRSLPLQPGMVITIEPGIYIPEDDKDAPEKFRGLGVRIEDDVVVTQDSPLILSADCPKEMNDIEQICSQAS
Sequence of UniProt O43592 (O43592 whole entry, looked up): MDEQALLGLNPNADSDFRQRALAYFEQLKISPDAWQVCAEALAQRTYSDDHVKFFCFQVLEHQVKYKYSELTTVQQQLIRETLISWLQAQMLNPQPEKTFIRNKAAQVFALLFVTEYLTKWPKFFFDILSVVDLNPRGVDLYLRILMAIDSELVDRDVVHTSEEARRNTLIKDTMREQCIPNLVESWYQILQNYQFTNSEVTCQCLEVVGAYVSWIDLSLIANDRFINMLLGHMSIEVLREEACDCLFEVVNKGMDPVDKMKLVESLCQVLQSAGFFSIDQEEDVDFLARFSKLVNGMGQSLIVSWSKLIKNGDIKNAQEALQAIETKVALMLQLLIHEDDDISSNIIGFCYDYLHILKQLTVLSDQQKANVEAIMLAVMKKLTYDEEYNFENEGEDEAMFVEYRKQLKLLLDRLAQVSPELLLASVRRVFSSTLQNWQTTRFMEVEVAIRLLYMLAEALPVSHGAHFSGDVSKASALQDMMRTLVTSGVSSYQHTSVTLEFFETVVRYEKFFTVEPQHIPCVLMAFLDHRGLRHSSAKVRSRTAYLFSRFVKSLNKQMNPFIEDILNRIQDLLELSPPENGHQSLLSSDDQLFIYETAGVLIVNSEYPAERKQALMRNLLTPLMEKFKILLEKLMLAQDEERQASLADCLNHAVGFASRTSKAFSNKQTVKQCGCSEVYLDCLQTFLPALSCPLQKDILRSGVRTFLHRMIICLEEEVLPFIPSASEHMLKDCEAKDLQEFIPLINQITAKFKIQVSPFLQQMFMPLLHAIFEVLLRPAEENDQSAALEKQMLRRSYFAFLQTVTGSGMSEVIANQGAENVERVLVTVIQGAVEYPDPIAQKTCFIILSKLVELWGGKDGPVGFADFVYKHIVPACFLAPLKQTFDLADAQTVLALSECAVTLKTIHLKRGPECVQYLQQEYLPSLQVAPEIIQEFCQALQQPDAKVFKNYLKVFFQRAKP
Sequence of UniProt Q9Y6I4 (Q9Y6I4 whole entry, looked up): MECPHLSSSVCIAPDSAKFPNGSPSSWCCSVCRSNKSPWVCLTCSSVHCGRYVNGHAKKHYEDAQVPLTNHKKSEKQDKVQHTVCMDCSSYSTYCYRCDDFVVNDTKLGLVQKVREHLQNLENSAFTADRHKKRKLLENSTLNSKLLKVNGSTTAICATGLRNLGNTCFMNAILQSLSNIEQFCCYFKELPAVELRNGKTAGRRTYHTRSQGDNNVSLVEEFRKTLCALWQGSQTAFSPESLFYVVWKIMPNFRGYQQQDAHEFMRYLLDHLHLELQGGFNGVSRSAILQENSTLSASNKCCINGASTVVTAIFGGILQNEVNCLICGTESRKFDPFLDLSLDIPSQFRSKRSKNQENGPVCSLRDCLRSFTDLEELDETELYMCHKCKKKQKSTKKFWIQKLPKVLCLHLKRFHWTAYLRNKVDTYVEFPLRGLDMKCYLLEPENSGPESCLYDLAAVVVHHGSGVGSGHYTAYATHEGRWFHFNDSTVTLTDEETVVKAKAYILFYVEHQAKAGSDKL
Sequence of UniProt Q9Y3C0 (Q9Y3C0 whole entry, looked up): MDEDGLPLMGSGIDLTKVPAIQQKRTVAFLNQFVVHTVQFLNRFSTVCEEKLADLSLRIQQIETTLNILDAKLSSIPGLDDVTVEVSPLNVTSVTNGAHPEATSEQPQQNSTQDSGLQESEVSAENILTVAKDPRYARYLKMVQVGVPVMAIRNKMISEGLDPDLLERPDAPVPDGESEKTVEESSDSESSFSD
Sequence of UniProt P21796 (P21796 whole entry, looked up): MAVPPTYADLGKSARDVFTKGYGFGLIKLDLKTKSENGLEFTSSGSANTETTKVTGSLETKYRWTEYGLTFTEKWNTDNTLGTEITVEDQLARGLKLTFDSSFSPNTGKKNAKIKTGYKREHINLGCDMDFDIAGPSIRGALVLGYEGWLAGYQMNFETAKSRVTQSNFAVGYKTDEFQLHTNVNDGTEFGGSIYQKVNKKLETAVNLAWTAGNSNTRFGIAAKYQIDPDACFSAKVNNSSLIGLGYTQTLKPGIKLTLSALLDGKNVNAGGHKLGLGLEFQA
Sequence of UniProt Q8N1B4 (Q8N1B4 whole entry, looked up): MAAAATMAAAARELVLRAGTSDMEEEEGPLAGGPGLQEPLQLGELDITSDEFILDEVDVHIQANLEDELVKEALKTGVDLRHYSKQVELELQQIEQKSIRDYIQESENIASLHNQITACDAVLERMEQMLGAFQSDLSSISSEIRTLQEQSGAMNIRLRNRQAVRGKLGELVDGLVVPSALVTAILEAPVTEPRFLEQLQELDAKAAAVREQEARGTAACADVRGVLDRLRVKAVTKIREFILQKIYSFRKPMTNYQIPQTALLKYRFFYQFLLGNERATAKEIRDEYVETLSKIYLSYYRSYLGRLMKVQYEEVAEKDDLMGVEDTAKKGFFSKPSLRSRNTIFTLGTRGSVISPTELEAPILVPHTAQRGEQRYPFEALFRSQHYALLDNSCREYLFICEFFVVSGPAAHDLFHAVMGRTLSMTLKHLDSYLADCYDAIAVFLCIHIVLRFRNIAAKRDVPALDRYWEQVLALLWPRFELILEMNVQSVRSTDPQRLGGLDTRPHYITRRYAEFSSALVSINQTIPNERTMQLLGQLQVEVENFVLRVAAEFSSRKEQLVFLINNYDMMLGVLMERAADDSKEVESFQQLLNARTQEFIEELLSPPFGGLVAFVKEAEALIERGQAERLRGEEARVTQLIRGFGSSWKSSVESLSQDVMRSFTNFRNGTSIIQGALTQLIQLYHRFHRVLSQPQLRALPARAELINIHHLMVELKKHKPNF
Sequence of UniProt Q7Z5K2 (Q7Z5K2 whole entry, looked up): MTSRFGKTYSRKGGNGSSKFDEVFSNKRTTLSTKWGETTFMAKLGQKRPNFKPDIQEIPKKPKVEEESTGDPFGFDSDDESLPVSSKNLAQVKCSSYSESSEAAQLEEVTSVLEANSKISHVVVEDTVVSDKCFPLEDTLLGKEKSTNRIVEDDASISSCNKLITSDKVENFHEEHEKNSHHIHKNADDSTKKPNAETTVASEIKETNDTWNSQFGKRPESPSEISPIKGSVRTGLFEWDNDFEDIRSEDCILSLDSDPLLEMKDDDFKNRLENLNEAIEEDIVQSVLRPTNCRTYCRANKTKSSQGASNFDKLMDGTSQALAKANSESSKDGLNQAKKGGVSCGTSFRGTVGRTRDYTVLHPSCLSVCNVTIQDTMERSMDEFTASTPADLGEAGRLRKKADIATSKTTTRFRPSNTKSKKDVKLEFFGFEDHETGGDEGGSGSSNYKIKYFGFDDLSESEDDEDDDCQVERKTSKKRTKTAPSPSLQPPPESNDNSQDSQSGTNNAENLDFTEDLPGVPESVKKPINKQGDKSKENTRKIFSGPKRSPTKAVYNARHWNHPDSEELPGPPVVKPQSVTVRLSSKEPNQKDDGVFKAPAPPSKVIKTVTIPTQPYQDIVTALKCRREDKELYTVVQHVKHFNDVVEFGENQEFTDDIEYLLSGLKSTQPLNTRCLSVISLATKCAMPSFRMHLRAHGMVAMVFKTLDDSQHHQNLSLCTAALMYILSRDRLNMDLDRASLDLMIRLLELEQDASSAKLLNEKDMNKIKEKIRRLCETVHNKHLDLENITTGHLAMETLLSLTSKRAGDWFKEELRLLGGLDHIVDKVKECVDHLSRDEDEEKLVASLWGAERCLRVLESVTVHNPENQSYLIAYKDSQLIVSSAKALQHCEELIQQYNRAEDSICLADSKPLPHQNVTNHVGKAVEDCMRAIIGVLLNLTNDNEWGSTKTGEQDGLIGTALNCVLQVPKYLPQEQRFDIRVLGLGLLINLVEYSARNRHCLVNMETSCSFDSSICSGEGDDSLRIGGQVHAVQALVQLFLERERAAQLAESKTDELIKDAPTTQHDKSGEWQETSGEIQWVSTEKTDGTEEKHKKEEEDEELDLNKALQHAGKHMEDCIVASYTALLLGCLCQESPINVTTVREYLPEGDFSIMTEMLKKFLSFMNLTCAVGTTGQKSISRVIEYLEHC
Sequence of UniProt P12956 (P12956 whole entry, looked up): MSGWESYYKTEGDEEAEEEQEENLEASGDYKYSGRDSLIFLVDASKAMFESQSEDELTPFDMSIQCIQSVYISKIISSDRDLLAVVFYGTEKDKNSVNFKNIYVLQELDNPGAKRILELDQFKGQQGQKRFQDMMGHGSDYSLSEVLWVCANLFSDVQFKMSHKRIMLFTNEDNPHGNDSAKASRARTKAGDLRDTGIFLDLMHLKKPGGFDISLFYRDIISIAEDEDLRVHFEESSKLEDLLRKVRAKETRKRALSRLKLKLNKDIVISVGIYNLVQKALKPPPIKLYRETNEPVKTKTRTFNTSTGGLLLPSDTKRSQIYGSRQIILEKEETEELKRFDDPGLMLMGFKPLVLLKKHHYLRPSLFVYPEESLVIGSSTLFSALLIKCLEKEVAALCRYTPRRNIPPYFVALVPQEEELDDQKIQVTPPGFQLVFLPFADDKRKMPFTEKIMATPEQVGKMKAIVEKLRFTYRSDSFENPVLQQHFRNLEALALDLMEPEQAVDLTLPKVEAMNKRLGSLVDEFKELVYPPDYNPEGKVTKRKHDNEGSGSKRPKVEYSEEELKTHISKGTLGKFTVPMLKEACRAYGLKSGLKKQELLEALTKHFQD

Target	log2 fold change
WDR75 (UniProt Q8IWA0)	-0.089
WASHC2C, A0A096LPC5	0.001
VDAC1 (UniProt P21796)	0.026
WDR37 isoform 2 (UniProt Q9Y2I8)	0.054
TMEM173 (UniProt Q86WV6)	-0.005
WDR62 isoform 4 (UniProt O43379)	0.009
TRAPPC2L (UniProt Q9UL33)	0.038
TSG101 (UniProt Q99816)	-0.016
TRIM28 (UniProt Q13263)	0.009
TUBA4A (UniProt C9JJQ8)	0.229
TOMM20 (UniProt Q15388)	0.008
TMTC3 (UniProt Q6ZXV5)	0.005
TXNIP (UniProt Q9H3M7)	-0.099
TRMT10A (UniProt Q8TBZ6)	-0.055
TUT4 (UniProt Q5TAX3)	0.153
WDR41 (UniProt Q9HAD4)	0.055
TRIM4 (UniProt Q9C037)	-0.038
WDR43 (UniProt Q15061)	0.001

Target	log2 fold change
WAPL isoform 3 (UniProt Q7Z5K2)	0.095
TRAPPC6B (UniProt Q86SZ2)	-0.013
TRIP10 (UniProt Q15642)	0.037
USP15 (UniProt Q9Y4E8)	-0.016
XPOT (UniProt O43592)	-0.001
XRCC6 (UniProt P12956)	-0.003
WASHC3 (UniProt Q9Y3C0)	0.028
UFD1 isoform 1 (UniProt Q92890)	0.019
XPNPEP3 (UniProt Q9NQH7)	0.006
VPS52 (UniProt Q8N1B4)	-0.028
WDR61 (UniProt Q9GZS3)	0.012
TOM1L1 (UniProt O75674)	0.023
USP3 (UniProt Q9Y6I4)	-0.025
VPS50 (UniProt Q96JG6)	0.01
UBR2 (UniProt Q8IWV8)	-0.28
USP14 (UniProt P54578)	-0.025
XPO1 (UniProt O14980)	-0.013
WRB (UniProt O00258)	0.01
